# Out of some 360,000 compounds screened, about 810 (0.23%) were called active. Rule as the data show it: active = potentiation above about 50%; inconclusive = mostly about 30% to 49%; inactive = weaker than that. The sample as a whole holds a higher share of actives than the screen did.
# Target: D(2) dopamine receptor (Homo sapiens) (UniProt P14416)
# Experiment: Beta-Arrestin HTS for Positive Allosteric Modulators of the Human D2 Dopamine Receptor: Potentiators
# Conditions: DiscoveRx D2 beta-arrestin cells, luminescence, 90 min; stronger effect = higher value; 100% = 57 uM dopamine signal
# Text: There is great interest in identifying small molecule ligands for G-protein coupled receptors (GPCRs) as nearly 50% of all FDA-approved drugs target these important receptor proteins. […] Amongst the dopamine receptors (DARs), the D2 is arguably one of the most validated drug targets in neurology and psychiatry. For instance, all receptor-based antiparkinsonian drugs primarily work via stimulating the D2 DAR, whereas all FDA-approved antipsychotic agents are antagonists of this receptor. The D2 DAR is also therapeutically targeted in other disorders such as restless legs syndrome, tardive dyskinesia, Tourette's syndrome, and hyperprolactinemia.
# To this end, a miniaturized qHTS screen was developed to be screened against the Molecular Libraries Small Molecule Repository (MLSMR). This assay seeks to identify potentiators against the D2 DAR.
# NIH Molecular Libraries Probe Production Network [MLPCN]
# NIH Chemical Genomics Center [NCGC]
# PI Name: David Sibley, National Institutes of Neurological Disorders and Stroke
# DiscoveRx D2 cells were thawed from frozen stock and seeded at 2,100 cells/ 3 uL/well media (DiscoveRx Plating Reagent 2) with MultiDrop Combi dispenser (Thermo Scientific, Logan, UT) onto white tissue culture treated 1536-well Aurora plates (Brooks Automation, Chelmsford, MA) and allowed to attach overnight at 37 deg C, 5% CO2. Next, 23 nL/well of compound solutions in DMSO were added with a pintool transfer (Kalypsis, San Diego, CA). As the positive control, 1 uL/well dopamine (EC100, 57 uM final concentration) diluted in buffer (HBSS + 10 mM HEPES + SMB + 0.1 %Tween-20) was dispensed to 1 column of each plate. EC20 (Dopamine at 50 nM final concentration) was dispensed to the rest of the plate except columns 1 &2 which were used as negative control (EC=0, buffer only), 1 uL/well as well. The cells were stimulated by compounds and dopamine for 90 minutes at 37 deg C, 5% CO2, after which 1.5 uL/well of DiscoveRx detection reagent was added with BioRAPTR FRD dispenser. The detection reagent was prepared by mixing of Galacton Star Substrate, Emerald II solution and PathHunter buffer (supplied by the assay kit) together at 1:5:19 proportion accordingly just prior to dispensing. The plates were incubated at ambient temperature for 1 hour and then the luminescent signal was read on ViewLux plate reader (PerkinElmer, Waltham, MA).
# Sequence of D(2) dopamine receptor (Homo sapiens) (P14416 whole entry, looked up): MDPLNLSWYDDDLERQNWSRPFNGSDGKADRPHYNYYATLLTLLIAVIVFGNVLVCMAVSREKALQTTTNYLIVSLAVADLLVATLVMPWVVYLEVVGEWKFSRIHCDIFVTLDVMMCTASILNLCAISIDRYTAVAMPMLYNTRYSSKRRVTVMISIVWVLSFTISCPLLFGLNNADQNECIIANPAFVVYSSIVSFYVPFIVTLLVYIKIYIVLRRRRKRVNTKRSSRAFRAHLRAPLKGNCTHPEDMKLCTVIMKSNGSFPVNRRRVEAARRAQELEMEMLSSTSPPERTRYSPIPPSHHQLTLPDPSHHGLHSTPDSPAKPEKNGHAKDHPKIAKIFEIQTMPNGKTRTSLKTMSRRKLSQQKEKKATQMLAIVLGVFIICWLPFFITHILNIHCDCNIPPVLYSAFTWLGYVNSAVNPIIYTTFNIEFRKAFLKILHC
row,Compound,potentiation
1,Cc1ccc2cccc(OCCCOc3ccccc3CO)c2n1,-2.17% (inactive)
2,Cc1ccc(OCc2nnc(SC3CCc4ccccc4C3=O)n2C)cc1 (centres undefined),51.4% (active)
3,CC1(C)CC(=O)C(C=NCc2cccnc2)=C(O)C1,0.0734% (inactive)
4,Cc1ccc(CN(N=Nc2nonc2N)c2nonc2N)c(C)c1,25.8% (inactive)
5,Cc1ccc(NC(=O)CN(C)S(=O)(=O)c2cnc[nH]2)cc1C,-13% (inactive)
6,CCNC(=O)C1(C)CCN(C(=O)c2ccccc2)C1 (centres undefined),-7.31% (inactive)
7,O=C(COC(=O)c1cc(-c2cccs2)nn1-c1ccccc1)Nc1cc([N+](=O)[O-])ccc1Cl,-0.407% (inactive)
8,COc1cccc(N=c2oc3c(C)ncc(CO)c3cc2C(N)=O)c1,-0.831% (inactive)
9,Nc1nc(CSc2nnnn2-c2ccccc2)nc(Nc2ccccc2)n1,4.76% (inactive)
10,Cc1ccc(S(=O)(=O)N2CCOCC2)cc1C(=O)NC(=S)N(Cc1ccccc1)C(C)C,10.6% (inactive)
11,COc1ccccc1Cc1c(-c2ccc(Cl)cc2)nc2ccc(Cl)cn12,-4.81% (inactive)
12,CC(C)CCNC(=O)c1cccnc1Sc1ccccc1,-21.6% (inactive)
13,O=C(COc1ccc(/C=N/NC(=O)c2ccc(O)cc2)cc1)Nc1ccc([N+](=O)[O-])cc1,-4.2% (inactive)
14,COC(=O)CSc1ccc2nnc(CCNS(=O)(=O)c3ccc(C)cc3)n2n1,71.3% (active)
15,Cc1c(C=O)c2ccccn2c1C(=O)c1ccncc1,13.6% (inactive)
16,O=C1CSC(c2cccc(F)c2)N1c1ccc(O)cc1 (centres undefined),-4.16% (inactive)
17,COc1ccc(-c2csc(C(O)c3cccc(Cl)c3)n2)cn1 (centres undefined),-10.4% (inactive)
18,Cc1ccc(-c2cn3cc(C)ccc3n2)cc1,6.89% (inactive)
19,O=c1[nH]c(=S)[nH]c(O)c1/C=C1\C=Nc2ccccc21,-32.7% (inactive)
20,CN(CC(=O)Nc1ccccc1Cl)C(=O)c1ccccc1SCC(=O)N1CCCC1,-9.34% (inactive)
21,COc1cccc(CNc2ncc(-c3ccccc3)n2C)c1,-30.3% (inactive)
22,Cn1ncc2c(N3CCCCC3)nc(NCCCO)nc21,-3.76% (inactive)
23,CCN(c1cccc(C)c1)S(=O)(=O)c1ccc(-c2coc(C)n2)cc1,-22% (inactive)

row,Compound,potentiation
1,Cc1cc(C)n(CC(=O)Nc2ccc([N+](=O)[O-])cc2)n1,70.7% (active)
2,COc1cc([N+](=O)[O-])cc([N+](=O)[O-])c1NC(=O)N1CCOCC1,-13.5% (inactive)
3,COc1cc2c(cc1OC)CN(C(C)C(=O)Nc1cccc(S(=O)(=O)N3CCOCC3)c1)CC2 (centres undefined),-31.3% (inactive)
4,O=C(CCSc1ccccc1)NCCSc1ccccn1,-0.984% (inactive)
5,CCN(CC)CCCC(C)n1c2nc(=O)[nH]c(=O)c-2nc2cc(Cl)ccc21 (centres undefined),80.2% (active)
6,Cc1cc([N+](=O)[O-])nn1CC(=O)Nc1ccc(Cc2ccncc2)cc1,-10.7% (inactive)
7,CCOC(=O)C1(Cc2cccc(OC)c2)CCN(Cc2csc(C(C)=O)c2)CC1,-21.6% (inactive)
8,O=C(C/C(=N\NC(=O)c1ccccc1Br)C(F)(F)F)c1cccs1,-15% (inactive)
9,O=C1NC(=O)C(c2ccc(Cl)cc2)N1 (centres undefined),-7.09% (inactive)
10,O=C1NC(c2ccc(-c3ccccc3[N+](=O)[O-])o2)C(C(=O)c2ccc(Cl)cc2)C(O)(C(F)(F)F)N1 (centres undefined),55.4% (active)
11,CSc1ncnc2c1ncn2CCCNCc1cccs1,0.128% (inactive)
12,O=C(Cc1ccc(S(=O)(=O)N2CCOCC2)s1)N1CCN(c2ccc(C(F)(F)F)cc2[N+](=O)[O-])CC1,-0.0198% (inactive)
13,CCN(CC)P(=O)(Nc1ccc(SC(F)F)cc1)c1ccc(N(C)C)cc1NC(=O)c1ccco1 (centres undefined),-7.82% (inactive)
14,CC12CN3CCN(CC(C3)/C1=N\NC(=O)c1ccccc1N)C2,-0.591% (inactive)
15,CCOc1ccc(CCNC(=O)CCc2nnc3ccc(N4CCCC4)nn23)cc1OCC,2.77% (inactive)
16,COc1ccc(O)c(C(=O)c2cnc3c(c2)c(-c2ccc(F)cc2)c(C#N)c(=O)n3C)c1,11.8% (inactive)
17,Cc1ccc(NC(=O)CS(=O)CC(=O)N(c2ccccc2)C(C)C(=O)NC2CCCC2)cc1 (centres undefined),-14.4% (inactive)
18,NC(N)=Nc1nc(-c2ccccc2)c2cc(Cl)ccc2n1,-62.5% (inactive)
19,COc1ccc(-c2onc3ccc(C(C)=O)cc23)cc1,28% (inactive)
20,CC(C)(C)N(Cc1ccccc1)C(=O)COC(=O)CCc1c[nH]c2ccccc12,10.1% (inactive)
21,CC1=NN(c2ccc(Cl)c(C(=O)O)c2)C(=O)/C1=C/c1ccc(-c2ccccc2[N+](=O)[O-])o1,-7.86% (inactive)
22,CC1CCN(C(=S)c2cccc([N+](=O)[O-])c2)CC1,-3.98% (inactive)
23,N#C/C(=C\C1=C(N2CCOCC2)C(=C\c2ccccc2)/CC1)C(=O)Nc1ccccc1F,-1.9% (inactive)

row,Compound,potentiation
1,CCC(C)c1ccccc1NC(=O)CN(C)CC(=O)Nc1ccccc1SC (centres undefined),1.68% (inactive)
2,CC(=O)N1CCN(c2ccccc2NC(=S)NC(=O)c2cc3ccccc3o2)CC1,1.52% (inactive)
3,CC(=O)Nc1cc(-c2ccc(N3CCN(C)CC3)cc2)cn2c(-c3cccc(C(=O)N(C)C)c3)cnc12,-8.12% (inactive)
4,COc1ccc(C(=O)n2nc(-c3ccc(Cl)cc3)nc2N)cc1OC,-7.87% (inactive)
5,CCO[C@@H]1OC(C(=O)NC2CC2)=C[C@H](C)[C@H]1CCCO,-6.01% (inactive)
6,CCc1nc2ccc(C(=O)N(C)CCN(C)C)cn2c1N(CC)CCOC,-8.24% (inactive)
7,COc1ccc(-c2nnc(SC(C)C(=O)NC3CC3)o2)cc1 (centres undefined),0.965% (inactive)
8,CCOC(=O)CN(C(=O)COc1nc(C)cc(C)c1C#N)c1ccc(Cl)cc1,-3.59% (inactive)
9,O=C(c1cccnc1)N(c1cc2sc(=O)oc2c2ccccc12)S(=O)(=O)c1ccccc1,61.6% (active)
10,CC(Oc1cccc(Cl)c1)C(=O)NC1CC(C)(C)NC(C)(C)C1 (centres undefined),-22.7% (inactive)
11,COc1cccc2oc(CCc3ccccc3)cc(=O)c12,-6.37% (inactive)
12,COC(=O)c1cc(Oc2ccc(S(=O)(=O)N3CCOCC3)cc2[N+](=O)[O-])cc(C(=O)OC)c1,-0.101% (inactive)
13,COc1ccc(C(C)(O)c2nc(-c3ccc(C)c(C)c3)cs2)cc1 (centres undefined),-10.5% (inactive)
14,Cn1c(=NC(=O)c2ccc3c(c2)OCCO3)sc2cc(S(C)(=O)=O)ccc21,-10.1% (inactive)
15,COC(=O)[C@]1(C)N[C@H](c2ccc(-c3ccc(Cl)c(Cl)c3)cc2)[C@@H]2C(=O)N(C)C(=O)[C@@H]21,-3.41% (inactive)
16,CN1OC[C@@H]2CN(C(=O)C(C)(C)C)[C@H](c3ccc(-n4ccnc4)cc3)C[C@@H]21,-5.65% (inactive)
17,CCOc1ccc(OCC(=O)OC(C)C(=O)NC2CCCCC2C)cc1 (centres undefined),-13.2% (inactive)
18,O=C(Nc1ccccc1F)c1ccc(Cn2cc(Br)cn2)cc1,-6.63% (inactive)
19,CCOC(=O)C1C(c2ccc(O)cc2)NC(=O)NC1(O)C(F)(F)F (centres undefined),-0.717% (inactive)
20,CC(C)CCNC(=O)C1CCC(CNc2c(N3CCC(C)CC3)c(=O)c2=O)CC1 (centres undefined),-6.3% (inactive)
21,COC(=O)C(NC(=O)c1ccc(OC)cc1)(Nc1ncc(S(=O)(=O)c2ccc([N+](=O)[O-])cc2)s1)C(F)(F)F (centres undefined),65.4% (active)
22,O=C(OCC(=O)N(CCc1ccccc1)Cc1ccccc1)c1ccccc1[N+](=O)[O-],-22.2% (inactive)
23,COc1ccc(-c2nnc(SC(=O)N3c4ccccc4Sc4ccccc43)o2)cc1,72.5% (active)

row,Compound,potentiation
1,CCCC(=O)N1CCC1(C)C(=O)NCc1ccc(C(C)C)cc1 (centres undefined),-0.154% (inactive)
2,Cc1csc(NC(=O)C2CCCN2C(=O)OCC(C)C)n1 (centres undefined),-5.09% (inactive)
3,CN1CCC2(CC1)NC(=O)NC2=O,11.5% (inactive)
4,CN(CC(=O)Nc1c(Cl)cccc1Cl)C(=O)CC1OC(=O)c2ccccc21 (centres undefined),-2.61% (inactive)
5,CC(C)(C)S(=O)(=O)c1ccccc1-c1noc(-c2ccccc2)c1C(N)=O,-4.58% (inactive)
6,COc1ccc(N(CC(=O)NC2CCCCC2)C(=O)CNC(=O)c2ccco2)c(OC)c1,-8.59% (inactive)
7,O=C(NCc1ccccc1)C(c1ccccc1)N(C(=O)c1csnn1)c1ccc(F)cc1 (centres undefined),0.0815% (inactive)
8,CCOC(=O)CSc1nnc(NC(=O)C2CC(=O)N(c3ccc(F)cc3)C2)s1 (centres undefined),-2.95% (inactive)
9,NC(=O)c1cc(S(=O)(=O)N2CCCC2)ccc1OCc1ccc(F)cc1,-13.4% (inactive)
10,CCCC(=O)N1c2ccc(-c3csc(N)n3)cc2CC1C (centres undefined),-21.2% (inactive)
11,N/C(=N\OC(=O)c1ccc2c(c1)OCO2)c1ccc(Br)cc1,24.5% (inactive)
12,CC(NC(=O)CC1SC(N)=NC1=O)c1ccccc1 (centres undefined),-0.5% (inactive)
13,Cc1cc(N2CCCC2=O)cc(C)c1S(N)(=O)=O,-18.2% (inactive)
14,O=S(=O)(Cc1cc(Cl)nc(-c2cccnc2)n1)c1ccccc1,11.9% (inactive)
15,O=C(NC(C(=O)NCCN1CCOCC1)C12CC3CC(CC(C3)C1)C2)C1CCCCC1 (centres undefined),-3.19% (inactive)
16,CCCCC(=O)Nc1nnc(S(=O)(=O)N(C)Cc2ccco2)s1,-7.89% (inactive)
17,CC1(C)CCSC(/C=C/c2ccccc2)=N1,-38.8% (inactive)
18,CC(=O)NC(C)(C)C1CC=C(C)/C(=N\O)C1 (centres undefined),-2.42% (inactive)
19,CC(=O)N1CCN(c2ccc(NCc3ccc(C(C)C)cc3)cc2)CC1,62.8% (active)
20,COc1ccc(CCNC(=O)CCn2c(=O)c3ccccc3n(CC(=O)NCC3CCCO3)c2=O)cc1OC (centres undefined),-2.84% (inactive)

# Source: PubChem BioAssay AID624464 (National Center for Advancing Translational Sciences (NCATS), 2012)
